BoNT-A LC inh2: BoNT/A light chain protease inhibitors, primary screen, biochemical, flow cytometry, MLPCN library; inhibition, % at 10 µM; hit rate 0.17% among 360,000; multiplex microsphere protease substrate cleavage; AID 588499, 2011; Botulinum neurotoxin type A light chain protease (Clostridium botulinum A str. ATCC 3502)
Anthrax LF prot: Bacillus anthracis LF protease inhibitors, primary screen, biochemical, multiplex microsphere, MLPCN library; Lethal factor (Bacillus anthracis), P15917; multiplex microsphere protease cleavage assay; inhibition, % at 10 µM; hit rate 0.12% among 360,000; AID 588501, 2011
Target sequence (P15917 whole entry, looked up): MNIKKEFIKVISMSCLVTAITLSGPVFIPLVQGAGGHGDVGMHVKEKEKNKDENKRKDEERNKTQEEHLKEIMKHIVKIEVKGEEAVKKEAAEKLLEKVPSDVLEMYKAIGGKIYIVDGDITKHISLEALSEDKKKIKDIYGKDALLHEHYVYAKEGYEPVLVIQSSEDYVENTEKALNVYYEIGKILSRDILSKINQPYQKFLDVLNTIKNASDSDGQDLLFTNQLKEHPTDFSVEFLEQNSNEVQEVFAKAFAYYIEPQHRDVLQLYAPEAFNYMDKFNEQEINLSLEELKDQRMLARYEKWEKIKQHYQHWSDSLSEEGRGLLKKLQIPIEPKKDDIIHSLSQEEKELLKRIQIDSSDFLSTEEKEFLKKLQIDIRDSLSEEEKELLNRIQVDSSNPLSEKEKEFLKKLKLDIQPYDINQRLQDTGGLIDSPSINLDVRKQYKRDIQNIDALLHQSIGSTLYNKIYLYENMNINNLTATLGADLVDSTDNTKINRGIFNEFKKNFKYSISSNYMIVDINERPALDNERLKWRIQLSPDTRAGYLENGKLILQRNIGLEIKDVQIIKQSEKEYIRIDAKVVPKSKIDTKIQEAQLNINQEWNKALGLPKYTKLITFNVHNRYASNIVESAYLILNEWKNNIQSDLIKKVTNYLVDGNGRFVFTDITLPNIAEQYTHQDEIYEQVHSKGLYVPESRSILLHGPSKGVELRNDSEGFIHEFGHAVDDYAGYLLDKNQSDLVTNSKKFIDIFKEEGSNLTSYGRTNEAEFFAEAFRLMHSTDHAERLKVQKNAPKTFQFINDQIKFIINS
Bead autofluor: flagged as autofluorescent in microsphere protease counterscreen | compound autofluorescence counterscreen, microsphere flow cytometry; stronger effect = higher value | fluorescence intensity (test concentration not listed) | hit rate 3.1% among 360,000 | AID 624483; in the data active means fluorescence intensity above about 16000; inconclusive means no clear call, values can overlap the other calls
BoNT F protease: BoNT/F light chain protease inhibitors, primary screen, biochemical, flow cytometry, MLPCN library; Botulinum neurotoxin type F light chain protease (Clostridium botulinum); Multiplex microsphere protease cleavage assay; inhibition, % at 10 µM; hit rate 0.22% among 360,000; in the data active means inhibition above about 35%, passing the limit was not always enough; inconclusive means no clear call, values can overlap the other calls
Of the large screens only hits and unclear results are named; the others gave an inactive call; ! = not confirmed by another sample. Compounds with a hit are over-represented: about 3.5% of the library has one in this group of screens. Unless noted, no stated cut-off is given here; in the data, active means inhibition above about 30%; inconclusive means no clear call, values can overlap the other calls; inactive means below that.

CCOC(=O)C1=C(N)Oc2cc(C)oc(=O)c2C12C(=O)N1c3c(cccc32)C(C)=CC1(C)C (stereo not drawn)	Bead autofluor 21518
CC(=O)c1c(C)[nH]c(C(=O)Nc2cccc(S(=O)(=O)N(C)c3ccccc3)c2)c1C	none
Cc1cccc(NS(=O)(=O)c2ccc(Br)s2)n1	Bead autofluor 19822
CCCCn1nc(C(=O)N(CC)CC(=O)Nc2c(F)cccc2F)c2ccccc2c1=O	none
COc1ccc2c(c1)C1=NN(/C(C)=C\C(C)=O)C(c3ccccc3)C1CC2 (stereo not drawn)	Bead autofluor 21972
CSc1ccc(NC(=O)NCCCN2CCC(Cc3ccccc3)CC2)cc1	none
CCN(CC)c1ccc(NC(=O)c2ccco2)cc1	BoNT-A LC inh2 inconclusive, Bead autofluor 20274
COc1cc(OC)cc(C(=O)NCc2ccc3c(c2)OCO3)c1	BoNT F protease inconclusive
COc1ccc(NC(=O)N2CCCC2)cc1OC	none
O=C(Nc1nnc2n1CCS2)c1ccc(Br)o1	none
Cc1ccc(C)c(N(C(=O)Cn2nnc(-c3cccs3)n2)C(C(=O)NC2CCCC2)c2ccncc2)c1 (stereo not drawn)	Bead autofluor 24211
O=C(C1CCC(=O)N1Cc1ccccc1Cl)N1CCC2(CC1)OCCO2 (stereo not drawn)	Bead autofluor 20370
Cc1ccc(NCC(=O)N/N=C\c2ccc([N+](=O)[O-])o2)cc1	none
Cc1ccc(Cl)cc1N1CCN(CC(=O)Nc2ccc3[nH]c(=O)[nH]c3c2)CC1	Bead autofluor 19567
CCc1c(C)sc(NC(=O)c2cc(C)on2)c1C#N	none
Cc1cc(C)nc(SCc2nnc(SCC(=O)Nc3nc(-c4ccccc4)cs3)n2C)n1	none
NC(=O)c1cnn2c(C(F)(F)F)cc(-c3ccc(F)cc3)nc12	Bead autofluor 22634
O=C(CC1C(=O)NCCN1Cc1ccccn1)NCCc1ccccc1F (stereo not drawn)	none
O/N=C/c1cccn1-c1ccc(O)cc1	Bead autofluor 23862
O=C(O)CCCCCN1C(=O)/C(=C\c2ccc(-c3ccc(Cl)cc3)o2)SC1=S	BoNT-A LC inh2 42.7
COc1ccc(CNC(=O)c2cnn3c(C(F)F)cc(C)nc23)cc1OC	none
CC(=O)c1ccc(NC(=O)c2cccs2)cc1	none
N#Cc1ccc(COC(=O)c2ccc3c(=O)[nH]c(CN4CCOCC4)nc3c2)cc1	Bead autofluor 23349
N#Cc1ccc(S(=O)(=O)N2CCN(Cc3cccs3)CC2)cc1	none
Cc1ccc(NCc2nnc(SCC(N)=O)o2)c(C)c1	none
Cc1cc(Cl)c(OCCCNCc2ccccc2)c(Br)c1	none
CCC(C)n1c(SCC(=O)Nc2ccccc2C(F)(F)F)nc2ccsc2c1=O (stereo not drawn)	Bead autofluor 21867
NS(=O)(=O)c1ccc(-c2ccc(/C=C3\SC(=S)N(C4CCS(=O)(=O)C4)C3=O)o2)cc1 (stereo not drawn)	BoNT-A LC inh2 65, Anthrax LF prot 46
COC(=O)CCCCCCCCCCN1CCCCC1	none
O=C(CSc1nc2ccc([N+](=O)[O-])cc2[nH]1)NC1CCCCC1	BoNT-A LC inh2 inconclusive, Bead autofluor 20507
CC(C)(C)NC(=O)c1ccc2c(c1)N(CC(=O)N1CCN(c3ccc(F)cc3)CC1)C(=O)C(C)(C)O2	Bead autofluor 16213
COc1cccc(C(=O)N(Cc2nc(-c3ccc(C)cc3)no2)C(C)C)c1	BoNT-A LC inh2 inconclusive, Bead autofluor 23492
O=C(NCc1ccco1)c1cc(C(=O)C2CC2)c[nH]1	BoNT-A LC inh2 inconclusive, Bead autofluor 21145
O=C(NC1CCCCC1)N1CCN(c2ncccn2)CC1	Bead autofluor 23207
CC(NC(=O)c1cccc(Cn2cc([N+](=O)[O-])cn2)c1)c1ccc(C(C)(C)C)cc1 (stereo not drawn)	Bead autofluor 19892
Cc1c(NC(=O)C(C)Sc2nc3ccccc3c(=O)n2CCO)c(=O)n(-c2ccccc2)n1C (stereo not drawn)	Bead autofluor 21769
CC(=O)N1CCN(Cc2ccc(Br)s2)CC1	Bead autofluor 22754
CC/C(=N/O)C(=O)c1ccc(Br)cc1	none
COc1ccc(N(CCOc2ccccc2)S(=O)(=O)c2ccccc2)cc1	Anthrax LF prot inconclusive
COc1ccc(CN(C(=O)CN2C(=O)C(C)Oc3ccccc32)C2CCCC2)c(OC)c1 (stereo not drawn)	none
O=c1c2cc(N3CCOCC3)ccc2[nH]c(=S)n1CCCN1CCCCCC1	BoNT-A LC inh2 inconclusive, Bead autofluor 21083
O=C(CN(Cc1ccco1)C(=O)c1ccc(F)cc1F)Nc1ccccc1C(F)(F)F	none
CCCn1c(SCC(=O)NC(C)(C)C)nnc1-c1ccco1	none
COCCCNC(=O)COc1cc2c(c3oc(=O)c(C)c(C)c13)CCC(C)(C)O2	none
O=C(/C=C/c1c(F)cccc1Cl)N1CCc2ccccc2C1	none
CC(=O)Nc1ccc(S(=O)(=O)N(C)CC(=O)OCC(=O)Nc2cccnc2Cl)cc1	none
COC(=O)c1cnc(SC)nc1C	BoNT-A LC inh2 inconclusive, Bead autofluor 20134
CC(C)(C)NC(=O)CC1C[C@H](C(=O)N2CCCCC2)[C@@]2(CCc3ccccc3)c3[nH]c4ccccc4c3CCN2C1=O (stereo partly drawn)	none
CCOC(=O)NC(Nc1nnc(C)s1)(C(=O)OCC)C(F)(F)F (stereo not drawn)	none
CCN(CC)S(=O)(=O)c1cc(NC(=O)COC(=O)CCc2nc3ccccc3s2)ccc1C	BoNT-A LC inh2 inconclusive, Bead autofluor 22825
Cc1ccnc(NC(=O)CCCOc2cc(=O)n(C)c3ccccc23)c1	BoNT-A LC inh2 inconclusive, Bead autofluor 21080!
CCN(CC)C(=O)C1=C(C)NC(=O)NC1c1c(F)cccc1Cl (stereo not drawn)	Bead autofluor 16958
CCOC(=O)Cn1c(=O)oc2cc(S(=O)(=O)N(CCN(C)C)Cc3ccccc3)ccc21	Bead autofluor 23509
S=c1[nH]nc(C2CCCCC2)n1/N=C/c1cccs1	BoNT-A LC inh2 inconclusive, Bead autofluor 23451
O=C(CCC1CCCCC1)Nc1ccccc1-c1ccccc1	BoNT-A LC inh2 inconclusive, Bead autofluor 21102
CN(C)c1ccnc(Oc2ccccc2)c1C#N	none
CCOC(=O)c1cnc(SC2CC(=O)N(c3ccccc3)C2=O)nc1N (stereo not drawn)	none
Cc1cccc(C)c1N(CC(=O)NCc1ccco1)C(=O)CNS(=O)(=O)c1ccc(F)cc1	none
O=C(CSc1nnc(-c2cnccn2)n1Cc1ccco1)c1ccc(Cl)cc1	none
CCOC(=O)C1(CCCc2ccccc2)CCN(C(=O)C2=C(C)OCCO2)CC1	none
Cc1nn(-c2ccccc2)c(C)c1/C=N/NC(=O)c1ccccc1O	BoNT F protease 88
Cc1ccc(NS(=O)(=O)c2ccc3c(c2)OCCCO3)cc1S(=O)(=O)N1CCOCC1	none
CC(C)(C)NC(=O)C(c1ccccc1F)N(Cc1ccco1)C(=O)c1csnn1 (stereo not drawn)	Bead autofluor 16964
Cc1ccc2nc(SCc3ccc([N+](=O)[O-])cc3)[nH]c2c1	none
COc1ccc(N2Cc3ccccc3C2=O)cc1	BoNT F protease inconclusive
CCCCOC(=S)NC(=O)c1sc2ccccc2c1Cl	Bead autofluor 23574

Bioassay records from PubChem.
